Among the data in PubChem BioAssay (EPA / NIEHS) are AC50 and outcome values, retold here.

Where “and” joins values, the source holds several entries; their conditions need not be identical. Equal values may be shown once. Results filed as inconclusive are left out. Some structures have more than one record in an assay (separate samples or runs), and their calls can disagree. Calls of active or inactive are those of the source. The calls were made as follows, unless noted: active = hit-call score of the fitted dose curve at least 0.9, where 1 is the maximum; inactive = score below 0.9.

Usually AC50 stands for the midpoint of the concentration-response curve, whichever way the signal moves.

The first assay is described as follows: TAMU_PeakParms_SingleDonor1434_Chronotropy: Texas A&M University (TAMU) 1.5-hr Human Induced Pluripotent Stem Cell (iPSC)-derived Cardiomyocytes Calcium (Ca+2) Flux Assay for Cardiotoxicity: Chronotropy (changes in peak frequency) (AID 2284217). The note with it: actives raise or lower the signal. Put shortly:
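iPSC-CMs, donor 1434; 4 conc (0.2–100 uM), 0.5% v/v DMSO, 90 min, 37C/5% CO2; Ca2+ flux fluorescence → peak.freq.avg; peak.freq.avg = 0 dropped; bidirectional fit vs DMSO; EC05 POD.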
As to `c1ccc2c(c1)Cc1ccccc1-2`, the AC50 is 50 µM (active).

As for `c1ccc2cc3c(ccc4ccccc43)cc2c1`, the result was inactive.

Take `c1ccc2c(c1)ccc1ccccc12`: the outcome was inactive.

In the case of `CC#C[C@]1(O)CC[C@H]2[C@@H]3CCC4=CC(=O)CCC4=C3[C@@H](c3ccc(N(C)C)cc3)C[C@@]21C`, the AC50 was 0.216 µM (active).

Another assay is described as follows: CCTE_Mundy_HCI_Cortical_Synap_Neur_Matur_SynapseCount: CCTE's Synaptogenesis and Neurite Maturation Assay in rat cortical cells for Synapse Count, Mundy Lab (AID 2284218).
Details: not given
The essentials:
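Read-out: synapse number per neuron, automated high-content imaging of fixed cells immunostained for MAP2 and synaptophysin plus Hoechst nuclei. Rat primary cortical cultures, AraC at DIV 5, chemical dosing DIV 7–12. Positive-direction fit relative to DMSO.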
In the case of `CC1=C(/C=C/C(C)=C/C=C/C(C)=C/C(=O)O)C(C)(C)CCC1`, the outcome was inactive.

Regarding `CN1CCC[C@H]1c1cccnc1`, the outcome was inactive.

For `CC#C[C@]1(O)CC[C@H]2[C@@H]3CCC4=CC(=O)CCC4=C3[C@@H](c3ccc(N(C)C)cc3)C[C@@]21C`, the AC50 is 13.3 µM (active) and 25.1 µM (active).

The nature of a further assay: CCTE_Mundy_HCI_Cortical_Synap_Neur_Matur_CellBodySpotCount: CCTE's Synaptogenesis and Neurite Maturation Assay in rat cortical cells for Cell Body Spot Count, Mundy Lab (AID 2284223).
Details: not given
As to the method: CCTE_Mundy_HCI_Cortical_Synap&Neurite_Matur is a multiplexed, cell-based-readout assay that uses rat primary cortical cells with measurements taken at 288.33 hours after chemical dosing in a microplate: 96-well plate.CCTE_Mundy_HCI_Cortical_Synap_Neur_Matur_CellBodySpotCount is one of eight components of the CCTE_Mundy_HCI_Cortical_Synap&Neurite_Matur assay. It measures synaptogenesis and neurite maturation related to number of cell body-associated synapses (synaptophysin puncta) per neuron using High Content Imaging of fluorescently labelled markers.[…] Using a type of morphology reporter, loss -of-signal activity can be used to understand developmental effects.
Cells are plated onto 96 well plates and allowed 2 hr for attachment to the substrate. At days in vitro (DIV) 5, Cytosine Arabinoside (AraC) is added to arrest glial cell growth. Chemicals are dosed and a media change is performed at DIV 7 of differentiation and is continued through DIV 12 when the experiment is terminated. Cells are fixed with […] and Hoechst Dye. Cells are stained using Millipore Mouse anti-MAP2MAB3418 (1:800) and Millipore Rabbit anti-Synaptophysinsc-1750 (1:250) primary antibodies and Alexa Fluor-488 goat anti-mouse and AlexaFluor-546 goat anti-rabbit secondary antibodies to label neuronal cell nuclei, synapses and neurites. A Cellomics ArrayScan VTi HCS Reader is used for automated image acquisition and analysis of neurite outgrowth.
In the case of `CC1=C(/C=C/C(C)=C/C=C/C(C)=C/C(=O)O)C(C)(C)CCC1`, the result was inactive.

In the case of `CN1CCC[C@H]1c1cccnc1`, the compound was called inactive.

As to `CC#C[C@]1(O)CC[C@H]2[C@@H]3CCC4=CC(=O)CCC4=C3[C@@H](c3ccc(N(C)C)cc3)C[C@@]21C`, the AC50 was 16.7 µM (active) and 24.8 µM (active).

The nature of a further assay: CCTE_Mundy_HCI_hNP1_Pro_ResponderAvgInten: CCTE's Proliferation Assay in human neuroprogenitor cells, Mundy Lab (AID 2284224; active = hit-call score of the fitted dose curve at least 0.9, where 1 is the maximum;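 also: human neural progenitor cells hNP1 derived from WA09 embryonic stem cells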).
Details: not given
Put shortly: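 Human neuroprogenitors (hNP1, WA09 lineage) receive test chemical after 40 to 44 hours of attachment. A four-hour BrdU pulse begins twenty hours later, followed by fixation and high content imaging; signal is referenced to DMSO controls.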
For the compound `C=C(C)C(=O)OCCC(F)(F)C(F)(F)C(F)(F)C(F)(F)C(F)(F)C(F)(F)F`, the outcome was inactive.

On to `OCCC(F)(F)C(F)(F)C(F)(F)C(F)(F)C(F)(F)C(F)(F)C(F)(F)C(F)(F)F`, for which the compound was called inactive.

As to `CC#C[C@]1(O)CC[C@H]2[C@@H]3CCC4=CC(=O)CCC4=C3[C@@H](c3ccc(N(C)C)cc3)C[C@@]21C`, the AC50 is 18 µM (active) and 23.2 µM (active).

A short description of a further assay: BSK_BT_PBMCCytotoxicity: PBMC Cytotoxicity Assessment in the BioMAP Diversity Plus: BT Assay (AID 2284225).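 Also: PBMC viability measured by Alamar Blue dye reduction fluorescence.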 Particulars: primary human B cells with PBMC. The essentials:
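Primary human co-culture of B cells and PBMC, pre-dosed 1 h then activated with SEB and TSST-1. Cytotoxicity is taken from Alamar Blue dye reduction, added for 6 h at the end of a 90 h incubation.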
As for `CCCCCCCCCCCCCC[N+](C)(C)C`, the AC50 was 11.5 µM (active).

On to `NCC(F)(F)C(F)(F)C(F)(F)C(F)(F)C(F)(F)C(F)(F)C(F)(F)F`, for which the result was inactive.

In the case of `FC(F)(I)C(F)(F)C(F)(F)C(F)(F)C(F)(F)C(F)(F)I`, the concentration at half-maximal activity (AC50) was 25.6 µM (active) [middle of 5 runs].

On to `C=C(C)C(=O)OCCC(F)(F)C(F)(F)C(F)(F)C(F)(F)C(F)(F)C(F)(F)F`, for which the outcome was inactive.

In the case of `C[C@@H]1C[C@H]2[C@@H]3CCC4=CC(=O)C=C[C@]4(C)[C@@]3(F)[C@@H](O)C[C@]2(C)[C@@]1(O)C(=O)COP(=O)(O)O`, the AC50 was 0.485 µM (active) and the result was inactive.

For `OCCC(F)(F)C(F)(F)C(F)(F)C(F)(F)C(F)(F)C(F)(F)F`, the AC50 was 30 µM (active) and the result was inactive.

For `OCCC(F)(F)C(F)(F)C(F)(F)C(F)(F)C(F)(F)C(F)(F)C(F)(F)C(F)(F)F`, the AC50 is 43.4 µM (active) and 40.7 µM (active).
